Screening data as filed in PubChem.
Sampled rows, rich in hits. Any-hit rate of the full collection: about 1.2%.
BRCT PPI red – inhibitors of human BRCA1 BRCT-phosphoprotein interaction (red fluorophore). P38398. BRCT-phosphopeptide binding, red fluorescence polarization. Potency, µM (doses to about 76.9 µM), without a hit: at the top dose activity change, negative = inhibition, most hits filed as inhibitors. 75,000 compounds, 0.03% hits; further: on the % scale 0 is the no-effect control and ±100 the full control effect
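Rhodamine-labelled pBACH1 10-mer (100 nM) bound to BRCT domain (100 nM) at pH 7.3; compounds incubated 12 min room temperature, polarization read. Free peptide defines full inhibition; unlabelled decapeptide titrated as control.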
YjeE inh – inhibitors of E. coli YjeE (TsaE). purified YjeE enzyme, qHTS inhibition assay. Potency, µM. 71,000 compounds, 0.05% hits
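Fluorescence polarization of a BODIPY Texas Red–ADP probe (2 uM) bound to purified YjeE (10 uM) was read after 15 min room-temperature incubation with compounds. Loss of polarization marks inhibitors; ADP serves as titrated control.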
ERK AVP block – blocks ERK signaling stimulated by vasopressin. HEK293-V1b, vasopressin-stimulated pERK AlphaScreen. Potency, µM (titrated, usually from 57.5 µM), without a hit: at the highest dose activity, negative = inhibition, most hits filed as inhibitors. 72,000 compounds, 0.99% hits; further: potency means the concentration at half of the fitted maximal effect; on the % scale 0 is the no-effect control and ±100 the full control effect; nearly all actives have a fitted effect of over 55% in size
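HEK293 cells stably expressing V1b receptor, preincubated 30 min at 37 °C with compound, then stimulated 5 min with 25 nM vasopressin. Phospho-ERK by AlphaScreen SureFire after 5 h RT; normalized to DMSO and vasopressin; AC50 by Hill fit.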
BRCT inh green – blocks human BRCA1 BRCT binding to phosphopeptide, green readout | BRCA1 BRCT-phosphopeptide binding, green fluorescence polarization | 75,000 compounds, 0.05% hits | P38398 | Potency, µM (titrated, usually from 76.9 µM), without a hit: at the top dose activity change, negative = inhibition, most hits filed as inhibitors;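 further: potency means the concentration at half of the fitted maximal effect; plate controls were peptide without protein for full effect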
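Compounds were incubated for 12 min at room temperature with a complex of 100 nM fluorescein-tagged pBACH1 decapeptide and 250 nM His-tagged BRCT protein. Buffer was phosphate pH 7.3 with EDTA, DTT and Tween 20. Disruption of binding lowers the polarization signal.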
DNA Pol III inh – inhibitors of bacterial DNA polymerase III holoenzyme | Potency, µM (highest dose often 57.1 µM), inactives show at the highest dose activity change, negative = inhibition | reconstituted DNA polymerase III holoenzyme replication, biochemical | 71,000 compounds, 0.25% hits; further: potency means the concentration at half of the fitted maximal effect; on the % scale 0 is the no-effect control and ±100 the full control effect
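Reconstituted *E. coli* holoenzyme (0.35 nM Pol III, 1 nM beta, 154 nM SSB, 2 nM primase) was preincubated with compound for 15 min at RT. Synthesis on 1.4 nM ssM13Gori ran 35 min, then was stopped with PicoGreen/EDTA and read as dsDNA fluorescence.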
* hit, by the source's call; i = inactive; ? = inconclusive; . = no result given; ! = a repeat was not active; [ ] = remark or other dose. The call rests on the fitted dose curve; in most records, active means well fitted curve in the direction sought with a large enough effect; inconclusive means small, poorly fitted or top-dose-only effect, or another doubt; inactive means no such curve, though single readings can be large; an effect the other way counts as inactive or inconclusive.

SMILES | BRCT PPI red | YjeE inh | ERK AVP block | BRCT inh green | DNA Pol III inh
O=C(CCNS(=O)(=O)c1ccc2c(c1)CCC(=O)N2)NCc1ccc2c(c1)OCO2 | 0% | i | 3% | -2% | -8%
C[C@H]1C2=C3C(CC[C@H]4C(OCc5ccc(F)cc5C(F)(F)F)OC[C@](C)([C@@H]34)N(C(=O)OC(C)(C)C)C2)C(CO)C1CO (stereo partly specified) | 0% | i | 2% | -1% | -11%
CCOC(=O)C1CCN(C(=O)CCc2nc3ccccc3[nH]2)CC1 | 0% | i | -25% | -1% | -2%
Fc1ccc2[nH]c3c(N4CCN(c5ccccc5)CC4)ncnc3c2c1 | -2% | i | 10µM* | 0% | -4%
CN(C)c1ccc(-c2cc(Nc3ccc(F)cc3)ncn2)cc1 | -1% | i | ? | -3% | 1%
CCc1cc(=O)oc2cc(C)cc(O)c12 | -1% | i | 25µM* | -4% | -5%
COc1ccc2c(c1)O[C@H](c1cccc(C(F)(F)F)c1)[C@@H](O)C2=O | 0%[15.4 µM] | . | 10%[11.5 µM] | 0%[15.4 µM] | .
Cc1cc(NC(=O)CSc2nc3c(c(-c4cccnc4)c2C#N)CCC3)no1 | 2% | i | -19% | 0% | 3.2µM*
Cc1cn(C2CC(N=[N+]=[N-])C(CO)O2)c(=O)[nH]c1=O (stereo unspecified) | 1% | . | 3% | -2%[3.08 µM] | .
C/C=C(/C)C(=O)OC1C(OC(C)=O)[C@@]2(CO)C(O)C[C@@]3(C)C(=CCC4[C@@]5(C)CCC(OC6OC(C(=O)O)[C@@H](O[C@@H]7OC(CO)C(O)C(O)C7O)C(O)[C@H]6O[C@@H]6OC(CO)C(O)C(O)C6O)[C@](C)(CO)C5CC[C@@]43C)C2CC1(C)C (stereo partly specified) | -4% | . | ? | -1%[3.08 µM] | .
CCN1C(=O)c2cccc3c(S(=O)(=O)Nc4ccccn4)ccc1c23 | 0% | i | -17% | -1% | -9%
O=C(OC1CCCCC1)c1ccc2c(c1)C1C=CCC1C(C(=O)O)N2 (stereo unspecified) | ? | i | 45% | ? | 20µM*
Cc1cnc(CNc2cc(-c3ccc(C(=O)N(C)C)cc3)ncn2)cn1 | 0% | i | 2% | 0% | -3%
CCOC(=O)C1=C(C)NC(=O)NC1/C(C)=C/c1ccccc1 (stereo unspecified) | -2% | i | 32µM* | 0% | -1%
C=CS(=O)(=O)c1ccc(Oc2ccc(S(=O)(=O)C=C)cc2)cc1 | 0% | i | 2.5µM* | 0% | 1%
CCn1c(SCc2nc3ccccc3c(=O)[nH]2)nc2ccccc2c1=O | -1% | ? | 7.9µM* | 11% | -8%
Cc1ccc(-c2nnc(N3CCN(C(=O)CN4C(=O)c5ccccc5C4=O)CC3)c3ccccc23)cc1 | 0% | i | -7% | 2% | -6%
Cc1cc(N)c2cc(NC(=O)Nc3ccc4nc(C)cc(N)c4c3)ccc2n1 | 0%[15.4 µM] | i | -12%[11.5 µM] | 9%[15.4 µM] | 4µM*
COC(=O)Oc1ccccc1C(=O)O | 2% | . | 7% | -3% | .
CCn1c(C(=O)N2CCCC(C(=O)NCCCc3ccccc3)C2)cc2sccc21 (stereo unspecified) | 0% | i | 16µM* | -1% | -2%
COc1cc2c(C#N)c(N3CCN(c4ccccc4OC)CC3)nc(N)c2c(N)n1 | -3% | i | 25µM* | 0% | -6%
CCNc1ncc2nc(-c3cccs3)c(=O)n(CCC#N)c2n1 | -1% | i | 5µM* | -23% | 7%
Cc1ccc(C)c(NS(=O)(=O)c2cc(C(=O)O)ccc2Cl)c1 | -1% | . | . | -1% | .
Cn1c(=O)[nH]c(=O)c2[nH]cnc21 | 3% | . | -8% | -1%[3.08 µM] | .
O=c1c(-c2ccc(F)cc2)nc2cnc(N3CCOCC3)nc2n1C1CC1 | -6% | i | -17% | -1% | -9%
SMILES | BRCT PPI red | YjeE inh | ERK AVP block | BRCT inh green | DNA Pol III inh
O=C(O)C[n+]1ccccc1 | -1%[15.4 µM] | i | 23%[11.5 µM] | -2%[15.4 µM] | -2%[11.4 µM]
Cc1nc2oc3c(NCc4ccccn4)ncnc3c2c2c1COC(C)(C)C2 | -9% | i | 25µM* | 18% | -11%
CC(CCc1ccccc1)NC(=O)c1cc2sccc2n1C (stereo unspecified) | 2% | . | . | -1% | .
O=C1CCCC2=C1C(c1ccco1)Nc1ccc3ccccc3c12 (stereo unspecified) | -5% | i | -27% | -4% | 25µM*
O=c1cc(O)cc(/C=C\c2ccc(O)c(O)c2)o1 | -8% | i | ? | 5% | 6.3µM*
O=C(O)CNCCc1ccccc1 | -1%[15.4 µM] | i | -15%[11.5 µM] | 0%[15.4 µM] | -16%[11.4 µM]
O=C(c1ccco1)N1CCN(c2ncnc3c(-c4ccccc4)nsc23)CC1 | 1% | i | 25µM* | 3% | 5%
N#CC1=C(N)Oc2n[nH]c(-c3ccc(F)cc3)c2C1c1cccnc1 (stereo unspecified) | -2% | i | 16µM* | 0% | -4%
Cc1ccc(-c2nnc(N3CCN(C(=O)c4ccco4)CC3)c3ccccc23)cc1 | 1% | i | 25µM* | -4% | -3%
Cc1ccc(-n2ncc3c(=O)n(CC(=O)N4CCCc5ccccc54)cnc32)cc1C | 1% | i | 25µM* | 0% | 0%
COC(=O)[C@@]1(Cc2ccc(F)cc2)[C@H]2c3cc(C(=O)N(C)C)n(Cc4ccc(O)c(OC)c4)c3C[C@H]2CN1C(=O)c1ccccc1 | -2% | i | 18% | 3% | -2%
CCN(CC)C(=O)Oc1ccc2c(=O)c(-c3ccc(OC)cc3)c(C)oc2c1 | 0% | i | 32µM* | 1% | 4%
CCC(=O)c1ccc(OCC(=O)Nc2nn3cnnc3s2)cc1 | -5% | i | 32µM* | 0% | -8%
Nc1ccn([C@@H]2O[C@H](COC(=O)C34CC5CC(CC(C5)C3)C4)[C@@H](O)[C@@H]2O)c(=O)n1 | 0%[15.4 µM] | i | -2%[11.5 µM] | -1%[15.4 µM] | -12%[11.4 µM]
C[N+](C)(N)CCC[N+](C)(C)N | 0%[15.4 µM] | i | 0%[11.5 µM] | 0%[15.4 µM] | -4%[11.4 µM]
CCOc1ccc2nc(N3CCC(C(=O)N4CCN(c5ncccn5)CC4)CC3)sc2c1 | 0% | i | ? | -2% | 0%
CCNc1nc(N)c(C(=O)c2ccc(Cl)s2)s1 | -1% | i | 3.2µM* | 48% | -4%
O=c1oc2ccccc2c2oc3cc(O)c(O)cc3c12 | 0% | . | -22% | -2% | .
